{"source": "PubChem BioAssay AID720704", "about": "(The Scripps Research Institute Molecular Screening Center, 2013)", "note": "Out of some 370,000 compounds screened, about 660 (0.18%) were called active. The full list was thinned out, with actives kept by preference. Unmarked numbers belong to inactive results. Rule as the data show it: active = inhibition above about 11%; inactive = the rest."}
{"target": "1-phosphatidylinositol 4,5-bisphosphate phosphodiesterase beta-3 (Homo sapiens) (UniProt Q01970)", "sequence (Q01970 whole entry, looked up)": "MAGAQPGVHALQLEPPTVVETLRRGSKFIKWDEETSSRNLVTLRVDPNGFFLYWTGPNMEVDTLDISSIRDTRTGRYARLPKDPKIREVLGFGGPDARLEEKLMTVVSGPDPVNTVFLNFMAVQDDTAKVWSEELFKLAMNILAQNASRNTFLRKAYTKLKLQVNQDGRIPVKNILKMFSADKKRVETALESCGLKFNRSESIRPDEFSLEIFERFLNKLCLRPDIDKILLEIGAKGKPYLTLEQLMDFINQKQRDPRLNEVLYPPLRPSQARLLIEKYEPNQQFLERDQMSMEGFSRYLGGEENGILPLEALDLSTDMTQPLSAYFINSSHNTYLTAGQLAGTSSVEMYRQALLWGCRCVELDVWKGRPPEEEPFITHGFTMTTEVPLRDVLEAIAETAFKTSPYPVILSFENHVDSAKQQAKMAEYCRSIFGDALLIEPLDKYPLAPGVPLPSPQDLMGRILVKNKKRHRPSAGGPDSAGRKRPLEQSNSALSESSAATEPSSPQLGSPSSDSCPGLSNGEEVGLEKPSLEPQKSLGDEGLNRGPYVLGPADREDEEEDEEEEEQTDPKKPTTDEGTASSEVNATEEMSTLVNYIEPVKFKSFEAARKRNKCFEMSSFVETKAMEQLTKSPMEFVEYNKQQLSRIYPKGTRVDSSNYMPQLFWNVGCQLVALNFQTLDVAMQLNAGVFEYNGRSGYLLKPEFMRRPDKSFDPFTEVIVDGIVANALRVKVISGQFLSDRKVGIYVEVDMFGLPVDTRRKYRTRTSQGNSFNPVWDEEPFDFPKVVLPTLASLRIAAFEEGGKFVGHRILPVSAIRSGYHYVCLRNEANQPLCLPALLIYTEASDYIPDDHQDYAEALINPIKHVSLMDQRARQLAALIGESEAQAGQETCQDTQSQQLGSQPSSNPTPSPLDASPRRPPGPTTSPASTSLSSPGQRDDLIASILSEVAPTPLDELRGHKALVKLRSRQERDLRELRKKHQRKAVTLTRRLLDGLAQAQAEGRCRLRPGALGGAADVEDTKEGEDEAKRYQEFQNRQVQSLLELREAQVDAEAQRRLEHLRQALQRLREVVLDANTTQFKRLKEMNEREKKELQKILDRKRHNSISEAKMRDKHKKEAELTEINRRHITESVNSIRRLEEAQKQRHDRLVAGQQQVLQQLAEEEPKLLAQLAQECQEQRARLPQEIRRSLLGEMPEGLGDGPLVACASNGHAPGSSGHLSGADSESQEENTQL", "test": "phospholipase C beta3 enzyme inhibition – biochemical, fluorescence, primary screen (AID 720704);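 also: 0% = median of compound wells on plate and 100% = full blocker control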", "settings": "Purified PLC-beta3, fluorogenic substrate, at 12.2 µM, stronger effect = higher value"}
{"molecule": "CCC(=NCc1ccco1)c1c(O)n(Cc2ccccc2)c(=O)[nH]c1=O", "inhibition": "11.8% (active)"}
{"molecule": "CCCCn1c(O)c(C(CC)=NCc2ccco2)c(=O)[nH]c1=O", "inhibition": "7%"}
{"molecule": "CN(C)CCCN=Cc1c(O)n(Cc2ccco2)c(=O)[nH]c1=O", "inhibition": "-6.13%"}
{"molecule": "COC(=O)[C@@H]1C(OC(=O)c2ccccc2)CC2CCC1N2C", "note": "(stereo not given in full)", "inhibition": "-5.47%"}
{"molecule": "CCN1c2nc3c(C)cccn3c(=O)c2CC2(C(=O)N(C)C(=O)N(C)C2=O)C1C", "note": "(stereo not given)", "inhibition": "-9.87%"}
{"molecule": "c1ccc(CC2CCCCN2)cc1", "note": "(stereo not given)", "inhibition": "-1.27%"}
{"molecule": "CC(C)(C)[C@]1(O)C[C@@H]2OC(=O)C[C@@]23C(=O)O[C@@H]2OC(=O)[C@H](O)[C@]213", "inhibition": "11.8% (active)"}
{"molecule": "CN(C)/C=C(\\C=[N+](C)C)c1[nH]ncc1[N+](=O)[O-]", "inhibition": "3.86%"}
{"molecule": "Cc1cc(C)cc(NC(=S)NC2CC3CCCC(C2)N3Cc2cccs2)c1", "note": "(stereo not given)", "inhibition": "5.75%"}
{"molecule": "O=C(COC(=O)Cc1ccccc1)Nc1ccc(F)cc1", "inhibition": "3.13%"}
